The values below come from PubChem BioAssay (NCI).

Test systems include SK-MEL-2 melanoma; EKVX NSCLC; SN12C renal; UO-31 renal; TK-10 renal; ACHN renal; CAKI-1 renal; A498 renal; CCRF-CEM leukemia; MOLT-4 leukemia.
Holding throughout (test): NCI-60 one-dose screen, 48 h (100 = growth as untreated, 0 = no growth, -100 = all killed)
What all share (details): 10 µM unless noted

Compounds without any hit were thinned out: in the full panel of roughly 83,000, 20% have a hit.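 Note: values are percent growth. 100 is the growth of untreated cells, values between 100 and 0 indicate rising inhibition; between -100 and 0 indicates cell death.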 A number with no mark means an inactive call. The source made the active and inactive calls. Rule for the calls: active = growth percent below 10; inactive = the rest.

As for `C=CC1(C)C(O[Si](C)(C)C(C)(C)C)CC2C3OC(=O)NC31c1cccc3c1[C@H](C(=O)N3C)C2(C)C` (stereo not given in full), the growth in the assay on SK-MEL-2 melanoma is 66.9%; in the assay on EKVX NSCLC, 44.2%; with SN12C renal it was 50.2%; in the assay on UO-31 renal, 49.5%; in the assay on TK-10 renal, 71.3%; with ACHN renal it was 59.6%. Also, the growth in the assay with CAKI-1 renal is 53.3%; in the assay on A498 renal it was 62.6%; in the assay on CCRF-CEM leukemia, 47.1%; in the assay with MOLT-4 leukemia, 26%.
Regarding `Cc1ccc(/C=C2\CN(C(=O)C(Cl)Cl)C/C(=C\c3ccc(C)cc3)C2=O)cc1`, the growth in the assay with SK-MEL-2 melanoma is -5.43% (active); with EKVX NSCLC, -48.7% (active); in the assay on SN12C renal it was -51.3% (active); with UO-31 renal it was -100% (active); in the assay with TK-10 renal, -63.1% (active); with ACHN renal it was -97.8% (active). Also, the growth was -49.6% (active) with CAKI-1 renal, -89.3% (active) in the assay with A498 renal, 9.16% (active) in the assay with CCRF-CEM leukemia and 0.0942% (active) in the assay on MOLT-4 leukemia.
For `CCOC(=O)NN1CC(O)=C(c2nc(-c3ccc(Br)cc3)cs2)C1=N`, the growth with SK-MEL-2 melanoma is 128%; in the assay with EKVX NSCLC, 104%; in the assay with SN12C renal it was 161%; with UO-31 renal, 87%; with TK-10 renal, 116%; in the assay with ACHN renal, 111%. In addition, the growth in the assay on CAKI-1 renal is 92.9%; in the assay with A498 renal, 93.4%; in the assay on CCRF-CEM leukemia, 86.2%; in the assay with MOLT-4 leukemia, 75.9%.
For `CCN(CC)c1ccc(N2C(=O)/C(=C/c3cccs3)SC2=S)cc1`, the growth with SK-MEL-2 melanoma was 110%; with EKVX NSCLC, 92.2%; with SN12C renal, 91.5%; in the assay with UO-31 renal, 73.3%; with TK-10 renal, 92.9%; with ACHN renal it was 94.3%. The growth is 89.7% with CAKI-1 renal, 71.1% in the assay on A498 renal, 83% with CCRF-CEM leukemia and 97.9% with MOLT-4 leukemia.
For `C=C1C(=O)O[C@H]2[C@H]1CC/C(Cn1cc(-c3cc(C(F)(F)F)cc(C(F)(F)F)c3)nn1)=C\CC[C@@]1(C)O[C@@H]21`, the growth with SK-MEL-2 melanoma was -84.1% (active); in the assay on EKVX NSCLC, -97.1% (active); in the assay on SN12C renal, -77.5% (active); in the assay on UO-31 renal, -96.3% (active); with TK-10 renal it was -99.4% (active); in the assay on ACHN renal it was -92.6% (active). The growth in the assay with CAKI-1 renal is -95.3% (active); with A498 renal it was -94.5% (active); in the assay on CCRF-CEM leukemia, -32.9% (active); in the assay with MOLT-4 leukemia, -28.2% (active).
For `O=C(/C=C/c1cccc(Cl)c1)c1cccc(OCCCCOc2cccc(C(=O)/C=C/c3cccc(Cl)c3)c2)c1`, the growth with SK-MEL-2 melanoma was 103%; with EKVX NSCLC it was 106%; in the assay with SN12C renal, 92.9%; in the assay on UO-31 renal, 72%; with TK-10 renal, 109%; in the assay with ACHN renal, 100%. Moreover, the growth in the assay on CAKI-1 renal was 75.7%; in the assay with A498 renal it was 96.9%; in the assay on CCRF-CEM leukemia, 84.4%; in the assay with MOLT-4 leukemia it was 89%.
In the case of `C=C(C)[C@@H]1CC[C@]2(CO)CC[C@]3(C)[C@H](CC[C@@H]4[C@@]5(C)CCC(NCCc6ccc(O)cc6)C(C)(C)[C@@H]5CC[C@]43C)[C@@H]12` (stereo not given in full), the growth was -85% (active) in the assay on SK-MEL-2 melanoma; -52.1% (active) in the assay with EKVX NSCLC; -88.9% (active) with SN12C renal; -96.9% (active) with UO-31 renal; -94.5% (active) in the assay with TK-10 renal; -100% (active) in the assay on ACHN renal. Moreover, the growth was -58.5% (active) in the assay with CAKI-1 renal, 6.99% (active) with A498 renal, -41.3% (active) in the assay with CCRF-CEM leukemia and -43.8% (active) in the assay with MOLT-4 leukemia.
As for `CCn1cc(C(=O)NN=C2CCCCCC2)c(=O)c2ccc(C)nc21`, the growth in the assay with SK-MEL-2 melanoma was 105%; with EKVX NSCLC, 93.2%; in the assay with SN12C renal, 85.5%; with UO-31 renal it was 75.2%; with TK-10 renal it was 95.7%; in the assay on ACHN renal it was 84.7%. Moreover, the growth is 79.9% in the assay with CAKI-1 renal, 58% in the assay on A498 renal, 91.7% in the assay with CCRF-CEM leukemia and 71% in the assay with MOLT-4 leukemia.
Regarding `COc1ccc(C2CC(c3ccc(Nc4nc(Nc5ccc(F)cc5)nc(Nc5ccc(F)cc5)n4)cc3)=NN2C(C)=O)cc1` (stereo not given), the growth in the assay with SK-MEL-2 melanoma was 72%; in the assay with EKVX NSCLC, 94.8%; with SN12C renal, 116%; with UO-31 renal it was 97.7%; with TK-10 renal, 104%; in the assay on ACHN renal it was 84.5%. The growth in the assay with CAKI-1 renal was 90.6%; in the assay with A498 renal, 85.3%; with CCRF-CEM leukemia, 23.5%; with MOLT-4 leukemia, 34.6%.
As for `O=P(O)(O)OCC1OC(n2cnc3c(NCc4ccccc4)ncnc32)C(O)C1O` (stereo not given), the growth is 85.2% in the assay on SK-MEL-2 melanoma; 24.7% in the assay on EKVX NSCLC; 19.7% with SN12C renal; 41.2% in the assay with UO-31 renal; 10.9% in the assay with TK-10 renal; 8.81% (active) with ACHN renal. For the same compound, the growth with CAKI-1 renal is 11%; in the assay with A498 renal it was -11.5% (active); in the assay with CCRF-CEM leukemia it was 2.68% (active); with MOLT-4 leukemia, 21.7%.
`CN1C(=O)/C(=C/c2ccc(C(=O)Nc3ncc(Cc4ccc(F)cc4)s3)cc2)SC1=S`: the growth with SK-MEL-2 melanoma is 71.2%; in the assay on EKVX NSCLC, 48.4%; with SN12C renal, 61.8%; in the assay with UO-31 renal it was 46.5%; with TK-10 renal, 53.5%; in the assay on ACHN renal, 28%. Besides, the growth in the assay with CAKI-1 renal is 16.3%; with A498 renal it was 35%; in the assay on CCRF-CEM leukemia, 47.8%; in the assay with MOLT-4 leukemia it was 39.6%.
